Records with an inconclusive call do not appear. Active and inactive are the calls of the source. How the source made its calls, unless noted: active means hit-call score of the fitted dose curve at least 0.9, where 1 is the maximum; inconclusive means response in the unintended direction; inactive means score below 0.9.
Tests used:
[1] = target: Nuclear receptor subfamily 1 group I member 3 (Homo sapiens) (UniProt Q14994); assay: ATG_CAR_TRANS: Attagene TRANS-FACTORIAL HepG2 Assay for human Constitutive Androstane Receptor (CAR) (AID 2282969); conditions: HepG2 Attagene TRANS-FACTORIAL CAR reporter;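 further: activators raise reporter mRNA above DMSO so AC50 marks induction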
Sequence of Nuclear receptor subfamily 1 group I member 3 (Homo sapiens) (Q14994 whole entry, looked up, the tested form may be a part): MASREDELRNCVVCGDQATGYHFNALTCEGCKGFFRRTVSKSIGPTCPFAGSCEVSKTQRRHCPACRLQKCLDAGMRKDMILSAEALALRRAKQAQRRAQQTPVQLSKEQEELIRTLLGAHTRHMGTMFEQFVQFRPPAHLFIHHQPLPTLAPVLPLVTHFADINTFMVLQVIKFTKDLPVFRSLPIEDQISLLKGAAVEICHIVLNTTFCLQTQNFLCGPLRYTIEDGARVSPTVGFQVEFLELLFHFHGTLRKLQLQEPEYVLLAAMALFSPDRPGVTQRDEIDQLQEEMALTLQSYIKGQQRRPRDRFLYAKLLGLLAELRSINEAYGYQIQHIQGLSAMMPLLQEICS
Summary of the method: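 Readout is reporter mRNA induction, quantified by fluorescent primer extension and capillary electrophoresis after RT-PCR. Cells were HepG2 transiently carrying chimeric NR-Gal4 constructs with GAL4-UAS reporters, treated for 24 h; activity scored upward from DMSO.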

[2] = target: Estrogen receptor (Homo sapiens) (UniProt P03372); assay: ATG_ERa_TRANS: Attagene TRANS-FACTORIAL HepG2 Assay for human Estrogen Receptor alpha (ERa) (AID 2282970); conditions: HepG2 Attagene TRANS ERa GAL4 reporter, mRNA
Sequence of Estrogen receptor (Homo sapiens) (P03372 whole entry, looked up, the tested form may be a part): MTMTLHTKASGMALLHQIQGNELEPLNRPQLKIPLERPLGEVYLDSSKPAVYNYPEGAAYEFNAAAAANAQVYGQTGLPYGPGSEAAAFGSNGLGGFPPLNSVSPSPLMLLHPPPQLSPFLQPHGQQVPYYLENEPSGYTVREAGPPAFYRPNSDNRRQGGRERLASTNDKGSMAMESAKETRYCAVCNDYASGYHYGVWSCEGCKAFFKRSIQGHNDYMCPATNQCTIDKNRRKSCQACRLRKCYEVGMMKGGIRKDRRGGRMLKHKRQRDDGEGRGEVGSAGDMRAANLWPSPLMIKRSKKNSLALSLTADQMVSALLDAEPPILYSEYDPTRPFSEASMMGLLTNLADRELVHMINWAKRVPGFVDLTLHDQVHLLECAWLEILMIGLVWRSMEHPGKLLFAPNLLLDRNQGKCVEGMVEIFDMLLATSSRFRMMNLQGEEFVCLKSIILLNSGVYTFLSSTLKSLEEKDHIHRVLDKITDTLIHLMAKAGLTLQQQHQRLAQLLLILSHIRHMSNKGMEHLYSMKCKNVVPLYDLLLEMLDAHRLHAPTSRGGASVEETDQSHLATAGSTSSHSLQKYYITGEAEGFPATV
Summary of the method: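 Transactivation via ERa-Gal4 chimera in HepG2; 24 hour incubation; reporter mRNA detected by fluorescence RT-PCR and capillary electrophoresis.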

[3] = target: X-box-binding protein 1 (Homo sapiens) (UniProt P17861); assay: ATG_Xbp1_CIS: Attagene CIS-FACTORIAL HepG2 Assay for human X-box Binding Protein 1 (XBP1) (AID 2282972; active means hit-call score of the fitted dose curve at least 0.9, where 1 is the maximum; inactive means score below 0.9); conditions: HepG2 XBP1 cis-element reporter, Attagene multiplex; actives raise or lower the signal
Sequence of X-box-binding protein 1 (Homo sapiens) (P17861 whole entry, looked up): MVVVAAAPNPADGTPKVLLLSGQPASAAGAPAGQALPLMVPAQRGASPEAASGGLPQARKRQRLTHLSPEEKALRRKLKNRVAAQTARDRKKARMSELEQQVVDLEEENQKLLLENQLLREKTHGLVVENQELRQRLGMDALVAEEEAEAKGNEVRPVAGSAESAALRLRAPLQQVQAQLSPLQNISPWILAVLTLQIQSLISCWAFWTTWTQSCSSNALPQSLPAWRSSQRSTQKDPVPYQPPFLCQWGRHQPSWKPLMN
Summary of the method: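 HepG2 cells transiently transfected with cis-regulated multiple reporter transcription units; endogenous transcription factor activity measured 24 hours after chemical dosing. Reporter mRNA quantified by RT-PCR, 6-FAM primer extension, HpaI digestion and capillary electrophoresis; bidirectional fitting versus DMSO.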

[4] = ATG_M_19_TRANS: Attagene TRANS-FACTORIAL HepG2 Assay for M19 Transcription Factor (Internal Marker) (AID 2282974); conditions: HepG2 Attagene TRANS-FACTORIAL M19 internal marker reporter
Summary of the method: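 HepG2 cells transiently transfected with multiple GAL4-UAS reporter transcription units were exposed to chemicals for 24 h. Reporter mRNA was read by RT-PCR, 6-FAM primer extension, HpaI digestion and capillary electrophoresis; gain of signal fitted relative to DMSO.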

[5] = target: Estrogen-related receptor gamma (Homo sapiens) (UniProt P62508); assay: ATG_ERRg_TRANS: Attagene TRANS-FACTORIAL HepG2 Assay for human Estrogen-Related Receptor gamma (ERRg) (AID 2282977); conditions: HepG2 Attagene TRANS reporter, ERRg transactivation;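 further: hits increase reporter signal over DMSO so potencies reflect activators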
Sequence of Estrogen-related receptor gamma (Homo sapiens) (P62508 whole entry, looked up, the tested form may be a part): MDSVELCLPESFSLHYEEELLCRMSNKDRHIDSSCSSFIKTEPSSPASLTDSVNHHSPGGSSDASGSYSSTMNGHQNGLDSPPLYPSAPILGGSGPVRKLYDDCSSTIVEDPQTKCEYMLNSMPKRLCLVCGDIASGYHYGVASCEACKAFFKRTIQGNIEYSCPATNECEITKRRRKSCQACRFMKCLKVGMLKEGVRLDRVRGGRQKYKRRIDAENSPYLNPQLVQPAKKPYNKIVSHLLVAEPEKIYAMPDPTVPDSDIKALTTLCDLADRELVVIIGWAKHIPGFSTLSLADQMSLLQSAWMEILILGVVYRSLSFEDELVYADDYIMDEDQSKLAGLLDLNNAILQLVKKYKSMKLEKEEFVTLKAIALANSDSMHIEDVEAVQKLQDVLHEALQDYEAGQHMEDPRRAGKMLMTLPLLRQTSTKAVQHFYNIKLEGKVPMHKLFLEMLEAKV
Summary of the method: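 HepG2 cells transiently transfected with multiplexed GAL4-UAS reporter units driven by chimeric NR-Gal4 proteins; 24 h exposure. Reporter mRNA quantified by RT-PCR, fluorescent labelling, HpaI digestion and capillary electrophoresis; gain of signal vs DMSO.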

[6] = ATG_M_06_TRANS: Attagene TRANS-FACTORIAL HepG2 Assay for M06 Transcription Factor (Internal Marker) (AID 2282983); conditions: HepG2 Attagene TRANS M06 internal marker reporter;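 further: reporter transcript level by RT-PCR then capillary electrophoresis fluorescence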
Summary of the method: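 Measured by capillary electrophoresis of fluorescently labelled RT-PCR products, this endpoint reflects reporter mRNA in HepG2 cells harbouring exogenous NR-GAL4 reporter constructs after 24 h exposure, with DMSO as baseline.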

[7] = target: Nuclear receptor subfamily 4 group A member 2 (Homo sapiens) (UniProt P43354); assay: ATG_NURR1_TRANS: Attagene TRANS-FACTORIAL HepG2 Assay for human Nuclear Receptor Related Protein 1 (NURR1) (AID 2282985); conditions: HepG2 Attagene TRANS reporter, mRNA readout
Sequence of Nuclear receptor subfamily 4 group A member 2 (Homo sapiens) (P43354 whole entry, looked up, the tested form may be a part): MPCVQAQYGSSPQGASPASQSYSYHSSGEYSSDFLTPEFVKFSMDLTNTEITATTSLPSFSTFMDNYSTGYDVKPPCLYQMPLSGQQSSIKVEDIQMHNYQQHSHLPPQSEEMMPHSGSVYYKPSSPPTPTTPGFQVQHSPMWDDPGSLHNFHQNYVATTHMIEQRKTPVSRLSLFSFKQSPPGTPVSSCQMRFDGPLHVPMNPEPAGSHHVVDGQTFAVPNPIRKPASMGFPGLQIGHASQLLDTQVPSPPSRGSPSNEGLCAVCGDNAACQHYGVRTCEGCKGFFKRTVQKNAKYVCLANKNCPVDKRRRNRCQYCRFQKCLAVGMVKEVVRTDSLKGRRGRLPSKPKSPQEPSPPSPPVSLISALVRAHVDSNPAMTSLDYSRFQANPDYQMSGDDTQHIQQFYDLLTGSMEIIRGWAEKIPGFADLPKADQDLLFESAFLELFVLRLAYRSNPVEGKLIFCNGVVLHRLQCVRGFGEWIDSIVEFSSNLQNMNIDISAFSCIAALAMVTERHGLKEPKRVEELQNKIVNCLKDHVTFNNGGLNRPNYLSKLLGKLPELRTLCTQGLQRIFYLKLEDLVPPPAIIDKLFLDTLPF
Summary of the method: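 Transient transfection of HepG2, human liver cells, with multiple GAL4-UAS reporter transcription units. Cells dosed 24 h, RNA isolated, reverse-transcribed, PCR-amplified, FAM-labelled, HpaI-digested, sized by capillary electrophoresis. DMSO served as negative control.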

[8] = target: Transcriptional activator Myb (Homo sapiens) (UniProt P10242); assay: ATG_Myb_CIS: Attagene CIS-FACTORIAL HepG2 Assay for human Myeloblastosis (Myb) Proto-Oncogene Transcription Factor (AID 2282986; active means hit-call score of the fitted dose curve at least 0.9, where 1 is the maximum; inactive means score below 0.9); conditions: HepG2 Attagene CIS-FACTORIAL Myb reporter transcription; actives raise or lower the signal
Sequence of Transcriptional activator Myb (Homo sapiens) (P10242 whole entry, looked up): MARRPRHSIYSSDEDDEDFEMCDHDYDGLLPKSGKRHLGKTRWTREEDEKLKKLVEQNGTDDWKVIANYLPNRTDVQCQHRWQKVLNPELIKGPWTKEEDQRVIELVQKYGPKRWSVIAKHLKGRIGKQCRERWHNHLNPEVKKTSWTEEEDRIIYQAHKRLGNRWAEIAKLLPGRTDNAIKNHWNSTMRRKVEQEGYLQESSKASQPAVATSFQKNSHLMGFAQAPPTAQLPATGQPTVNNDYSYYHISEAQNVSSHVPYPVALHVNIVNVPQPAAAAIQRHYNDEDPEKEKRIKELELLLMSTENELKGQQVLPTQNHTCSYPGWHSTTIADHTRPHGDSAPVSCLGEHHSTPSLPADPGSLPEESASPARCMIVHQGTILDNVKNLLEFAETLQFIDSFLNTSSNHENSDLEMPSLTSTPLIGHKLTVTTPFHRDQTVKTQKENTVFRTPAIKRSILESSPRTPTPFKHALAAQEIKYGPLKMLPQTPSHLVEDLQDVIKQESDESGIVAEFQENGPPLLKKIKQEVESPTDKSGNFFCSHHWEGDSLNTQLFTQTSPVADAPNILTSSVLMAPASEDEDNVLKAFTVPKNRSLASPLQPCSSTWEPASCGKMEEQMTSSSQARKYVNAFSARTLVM
Summary of the method: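 HepG2 cells were transiently transfected with cis-regulated multiple reporter transcription units reflecting endogenous Myb activity, then exposed to compound for 24 hours. Reporter mRNA was measured by RT-PCR with capillary electrophoresis; bidirectional fitting versus DMSO baseline.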

[9] = target: Nuclear respiratory factor 1 (Homo sapiens) (UniProt Q16656); assay: ATG_NRF1_CIS: Attagene CIS-FACTORIAL HepG2 Assay for human Nuclear Respiratory Factor 1 (NRF1) Orphan Gene (AID 2282987; active means hit-call score of the fitted dose curve at least 0.9, where 1 is the maximum; inactive means score below 0.9); conditions: HepG2 NRF1 cis-element reporter, Attagene multiplex; actives raise or lower the signal
Sequence of Nuclear respiratory factor 1 (Homo sapiens) (Q16656 whole entry, looked up): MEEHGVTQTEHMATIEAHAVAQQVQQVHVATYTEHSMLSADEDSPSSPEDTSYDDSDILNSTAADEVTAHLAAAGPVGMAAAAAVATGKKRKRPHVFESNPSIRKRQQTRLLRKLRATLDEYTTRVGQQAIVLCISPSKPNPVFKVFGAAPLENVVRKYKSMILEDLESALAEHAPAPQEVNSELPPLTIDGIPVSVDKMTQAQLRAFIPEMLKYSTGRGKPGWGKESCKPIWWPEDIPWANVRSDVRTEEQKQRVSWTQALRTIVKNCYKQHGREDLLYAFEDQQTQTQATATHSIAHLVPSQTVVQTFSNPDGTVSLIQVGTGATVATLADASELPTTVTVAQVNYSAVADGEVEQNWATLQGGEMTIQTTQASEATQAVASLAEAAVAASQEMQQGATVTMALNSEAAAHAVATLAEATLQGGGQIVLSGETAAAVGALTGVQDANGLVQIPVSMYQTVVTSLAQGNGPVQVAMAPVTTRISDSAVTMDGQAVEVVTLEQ
Summary of the method: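 HepG2 cells transiently transfected with multiple reporter transcription units under cis-regulatory promoter control, so endogenous transcription-factor activity is read. After 24 h compound exposure, reporter mRNA quantified by RT-PCR, fluorescent labelling, HpaI digestion and capillary electrophoresis; bidirectional fitting versus DMSO.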

[10] = ATG_NFI_CIS: Attagene CIS-FACTORIAL HepG2 Assay for human Nuclear Factor I (NFI) (AID 2282989; active means hit-call score of the fitted dose curve at least 0.9, where 1 is the maximum; inactive means score below 0.9); conditions: HepG2 cis-regulatory reporter, NFI response element transcription; actives raise or lower the signal
Summary of the method: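 Reporter transcription driven by endogenous transcription factors in HepG2 cells; 24 h treatment. Quantitation by labelled RT-PCR fragments on capillary electrophoresis, gain- or loss-of-signal relative to DMSO.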

[11] = target: Myc proto-oncogene protein (Homo sapiens) (UniProt P01106); assay: ATG_Myc_CIS: Attagene CIS-FACTORIAL HepG2 Assay for human Myelocytomatosis (Myc) Proto-Oncogene Transcription Factor (AID 2282990; active means hit-call score of the fitted dose curve at least 0.9, where 1 is the maximum; inactive means score below 0.9); conditions: HepG2, Attagene cis-reporter transcription factor activity; actives raise or lower the signal
Sequence of Myc proto-oncogene protein (Homo sapiens) (P01106 whole entry, looked up, the tested form may be a part): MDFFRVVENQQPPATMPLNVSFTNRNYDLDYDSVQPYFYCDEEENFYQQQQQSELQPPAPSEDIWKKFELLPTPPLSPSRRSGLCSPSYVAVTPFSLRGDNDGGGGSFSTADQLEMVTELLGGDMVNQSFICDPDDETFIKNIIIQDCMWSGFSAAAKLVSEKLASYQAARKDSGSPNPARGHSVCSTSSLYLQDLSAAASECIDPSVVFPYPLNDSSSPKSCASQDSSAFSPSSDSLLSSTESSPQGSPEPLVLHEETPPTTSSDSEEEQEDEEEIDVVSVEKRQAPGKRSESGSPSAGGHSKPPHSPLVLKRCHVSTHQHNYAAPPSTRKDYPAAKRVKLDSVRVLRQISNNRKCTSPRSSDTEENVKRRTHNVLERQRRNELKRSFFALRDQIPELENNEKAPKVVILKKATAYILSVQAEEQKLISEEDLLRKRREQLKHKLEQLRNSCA
Summary of the method: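 After 24 h chemical treatment of HepG2 cells carrying multiplexed cis-regulated reporter constructs, reporter transcripts quantified by RT-PCR and capillary electrophoresis of fluorescent fragments. Gain or loss fitted against DMSO baseline.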

[12] = target: Steroid hormone receptor ERR1 (Homo sapiens) (UniProt P11474); assay: ATG_ERRa_TRANS: Attagene TRANS-FACTORIAL HepG2 Assay for human Estrogen-Related Receptor alpha (ERRa) (AID 2282971); conditions: HepG2 Attagene TRANS reporter, ERRa transactivation
Summary of the method: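 HepG2 cells were transiently transfected with multiple GAL4-UAS reporter units, then dosed with compound for 24 h. Total RNA was reverse-transcribed, reporter cDNA PCR-amplified and fluorescently labelled, and fragments resolved by capillary electrophoresis; induction was compared with DMSO.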

[13] = target: Bile acid receptor (Homo sapiens) (UniProt Q96RI1); assay: ATG_FXR_TRANS: Attagene TRANS-FACTORIAL HepG2 Assay for Farnesoid X Receptor (FXR) (AID 2282979); conditions: HepG2 Attagene TRANS FXR-GAL4 reporter transcription;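 further: hits raise reporter mRNA above DMSO so AC50 marks FXR activation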
Sequence of Bile acid receptor (Homo sapiens) (Q96RI1 whole entry, looked up, the tested form may be a part): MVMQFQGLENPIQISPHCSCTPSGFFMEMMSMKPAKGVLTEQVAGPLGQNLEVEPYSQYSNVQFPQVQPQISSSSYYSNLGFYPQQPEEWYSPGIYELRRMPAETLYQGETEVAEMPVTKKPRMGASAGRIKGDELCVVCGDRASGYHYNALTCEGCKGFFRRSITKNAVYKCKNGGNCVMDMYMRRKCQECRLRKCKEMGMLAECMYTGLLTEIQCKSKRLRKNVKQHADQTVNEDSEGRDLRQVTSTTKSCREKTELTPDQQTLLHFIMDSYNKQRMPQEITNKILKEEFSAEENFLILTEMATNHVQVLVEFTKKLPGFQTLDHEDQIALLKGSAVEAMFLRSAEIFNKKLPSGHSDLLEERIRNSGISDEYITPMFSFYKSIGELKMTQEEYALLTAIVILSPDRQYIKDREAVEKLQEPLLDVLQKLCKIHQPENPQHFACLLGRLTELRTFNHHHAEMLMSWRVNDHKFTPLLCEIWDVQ
Summary of the method: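 Chimeric FXR-GAL4 activity in transiently transfected human HepG2 liver cells is scored as induction of reporter mRNA after 24 h of dosing. Detection uses RT-PCR with fluorescent labelling and capillary electrophoresis, with DMSO serving as baseline.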

[14] = target: Oxysterols receptor LXR-alpha (Homo sapiens) (UniProt Q13133); assay: ATG_LXRa_TRANS: Attagene TRANS-FACTORIAL HepG2 Assay for human Liver X Receptor alpha (LXRa) (AID 2282980); conditions: HepG2 Attagene TRANS reporter, LXRa transactivation
Summary of the method: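 Transient HepG2 transfectants, 24 h dosing, RT-PCR/CE mRNA reporter quantitation; gain-of-signal vs DMSO.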

[15] = target: Hepatocyte nuclear factor 4-alpha (Homo sapiens) (UniProt P41235); assay: ATG_HNF4a_TRANS: Attagene TRANS-FACTORIAL HepG2 Assay for human Hepatocyte Nuclear Factor 4 alpha (HNF4a) (AID 2282982); conditions: HepG2 HNF4a transactivation reporter, mRNA readout
Sequence of Hepatocyte nuclear factor 4-alpha (Homo sapiens) (P41235 whole entry, looked up, the tested form may be a part): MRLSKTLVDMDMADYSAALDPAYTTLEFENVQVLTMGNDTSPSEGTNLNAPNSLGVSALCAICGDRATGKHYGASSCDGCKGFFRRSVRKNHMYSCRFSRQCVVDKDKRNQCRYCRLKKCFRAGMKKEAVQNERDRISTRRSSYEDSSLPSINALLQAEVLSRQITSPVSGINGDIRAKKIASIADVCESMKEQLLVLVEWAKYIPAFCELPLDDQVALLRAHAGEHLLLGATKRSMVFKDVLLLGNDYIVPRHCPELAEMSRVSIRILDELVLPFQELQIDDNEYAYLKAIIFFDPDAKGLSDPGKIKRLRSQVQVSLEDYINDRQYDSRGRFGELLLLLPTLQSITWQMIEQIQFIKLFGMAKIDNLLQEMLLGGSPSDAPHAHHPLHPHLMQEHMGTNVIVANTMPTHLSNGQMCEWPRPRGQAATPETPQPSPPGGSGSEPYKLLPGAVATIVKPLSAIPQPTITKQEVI
Summary of the method: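 Readout is fluorescent reporter-transcript fragments resolved by capillary electrophoresis after RT-PCR from HepG2 cells dosed for 24 h. Cells carried transfected GAL4-UAS reporter constructs measuring exogenous NR-GAL4 chimera activity; DMSO served as baseline.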

[16] = ATG_M_32_TRANS: Attagene TRANS-FACTORIAL HepG2 Assay for M32 Transcription Factor (Internal Marker) (AID 2282984); conditions: HepG2 Attagene TRANS M32 internal marker reporter;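 further: transcript level of a background control reporter unit measured by RT-PCR and capillary electrophoresis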
Summary of the method: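 Measures reporter mRNA induction in human HepG2 liver cells after 24 h chemical treatment. Transcripts from transiently transfected GAL4-UAS reporter units are amplified, fluorescently labelled and sized by capillary electrophoresis; gain of signal relative to DMSO.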

[17] = target: Androgen receptor (Homo sapiens) (UniProt P10275); assay: ATG_AR_TRANS: Attagene TRANS-FACTORIAL HepG2 Assay for human Androgen Receptor (AR) (AID 2282973); conditions: HepG2 Attagene TRANS-FACTORIAL AR reporter transcription
Summary of the method: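 Transfected HepG2, 24 h treatment, chimeric NR-Gal4 driving GAL4-UAS reporters. mRNA induction by RT-PCR/capillary electrophoresis fluorescence; DMSO as negative control and baseline.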

[18] = target: Oxysterols receptor LXR-beta (Homo sapiens) (UniProt P55055); assay: ATG_LXRb_TRANS: Attagene TRANS-FACTORIAL HepG2 Assay for human Liver X Receptor beta (LXRb) (AID 2282981); conditions: HepG2 Attagene TRANS GAL4-LXRb reporter, mRNA
Summary of the method: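 Transient transfection HepG2 (multiplexed RTUs, GAL4-UAS); NR-Gal4 chimera; 24 h exposure; RNA → RT-PCR → 6-FAM primer extension → HpaI → CE; increase vs DMSO.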

Measured: AC50

Cc1c([N+](=O)[O-])c(C)c([N+](=O)[O-])c(C(C)(C)C)c1[N+](=O)[O-]
active: [2] 7.73 µM | [3] 100 µM | [7] 11.3 µM
inactive: [1] | [4] | [5] | [6] | [8] | [9] | [10] | [11]

CC(C)(C)c1cc([N+](=O)[O-])cc(C(C)(C)C)c1O
inactive: [1] | [2] | [12] | [4] | [5] | [13] | [14] | [15] | [9] | [10] | [11]
active: [3] 4.78 µM | [7] 12.4 µM

O=[N+]([O-])c1c2ccccc2cc2ccccc12
inactive: [1] | [12] | [3] | [5] | [15] | [6] | [16] | [8] | [9] | [10] | [11]
active: [2] 5.59 µM

NC(=O)CCl
inactive: [1] | [2] | [3] | [17] | [14] | [18] | [15] | [6] | [16] | [7] | [8] | [9] | [10] | [11]

OC(Cc1ccccc1Cl)(Cn1[nH]cnc1=S)C1(Cl)CC1 (stereo unspecified)
inactive: [1] | [17] | [4] | [13] | [7] | [8] | [9] | [10] | [11]
active: [2] 5.83 µM | [3] 100 µM
